This is a sample that favours compounds with a hit; in the whole collection about 4.2% have one here.
RecA splice inh: Mtb RecA intein splicing inhibition. cell-free RecA intein splicing, fluorescence. inhibition, % (test concentration not listed). actives 0.75% (n = 290,000); in the data active = inhibition above about 30%;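 note: 0% = vehicle wells and 100% = reference inhibitor control wells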
Target sequence (P9WHJ3 whole entry, looked up, canonical isoform): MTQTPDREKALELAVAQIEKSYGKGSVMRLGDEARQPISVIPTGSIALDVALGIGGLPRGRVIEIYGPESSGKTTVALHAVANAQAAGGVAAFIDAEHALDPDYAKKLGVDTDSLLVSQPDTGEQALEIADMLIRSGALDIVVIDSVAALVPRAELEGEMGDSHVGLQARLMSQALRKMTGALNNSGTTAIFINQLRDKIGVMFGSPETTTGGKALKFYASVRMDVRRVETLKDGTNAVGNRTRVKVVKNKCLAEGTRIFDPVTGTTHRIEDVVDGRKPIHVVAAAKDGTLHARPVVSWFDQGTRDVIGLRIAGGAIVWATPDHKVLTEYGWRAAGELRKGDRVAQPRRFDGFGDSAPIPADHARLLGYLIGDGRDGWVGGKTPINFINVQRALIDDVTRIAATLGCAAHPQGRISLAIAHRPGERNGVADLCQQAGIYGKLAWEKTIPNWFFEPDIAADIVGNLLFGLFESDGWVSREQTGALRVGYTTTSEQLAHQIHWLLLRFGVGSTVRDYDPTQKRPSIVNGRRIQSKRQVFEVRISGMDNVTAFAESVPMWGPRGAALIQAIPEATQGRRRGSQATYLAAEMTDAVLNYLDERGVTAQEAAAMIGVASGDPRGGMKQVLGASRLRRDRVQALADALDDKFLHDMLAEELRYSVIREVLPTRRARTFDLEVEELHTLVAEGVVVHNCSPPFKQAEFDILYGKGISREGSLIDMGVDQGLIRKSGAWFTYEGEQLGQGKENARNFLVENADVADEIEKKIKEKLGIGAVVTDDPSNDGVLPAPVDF
BJeLR lethal: kills HRASV12-expressing BJeLR cells; BJeLR (HRASV12) viability, CellTiter-Glo ATP luminescence, 48 h; AID 1554; inhibition, % (test concentration not listed); actives 0.17% (n = 300,000); in the data active = inhibition above about 50%
FBA Mtb inh: inhibitors of M. tuberculosis fructose-bisphosphate aldolase; purified M. tuberculosis FBA, fluorescence read-out; AID 588726; actives 2.3% (n = 360,000); P9WQA3; inhibition, % at 1 µM; in the data active = inhibition above about 27%;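 note: 0% = vehicle and 100% = reference inhibitor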
PrPC TRFRET: reduces human prion protein on the cell surface; cell surface PrPC, TR-FRET read-out; inhibition, % at 13.8 µM; actives 0.43% (n = 370,000); P04156; in the data active = inhibition above about 24%; note: 0% = median of the test wells and 100% = reference compound wells
GDH-TPI inh: inhibits GDH-TPI coupling enzymes, artifact for Mtb FBA screen; inhibition, % at 4.8 µM; actives 1.2% (n = 360,000); GDH-TPI coupled enzyme counterscreen, NADH absorbance; in the data active = inhibition above about 30%;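 note: 0% = DMSO wells and 100% = wells lacking the enzyme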
GFP chromophore: counter-screen GFP chromophore formation inhibition | shares compounds with RecA splice inh | cell-free GFP chromophore formation, fluorescence | EC50, µM | actives 83% (n = 2,100) | AID 434968; call rule not given here
Numbers without * were called inactive; . = no result given.

SMILES	RecA splice inh	BJeLR lethal	FBA Mtb inh	PrPC TRFRET	GDH-TPI inh	GFP chromophore
Oc1[nH]c2ccccc2c1N=NC(=S)N1CCOCC1	67*	12	-22	.	19	>38
COc1ccc(C(=O)N/N=C/c2ccc(OC)c(COc3ccc(F)cc3)c2)cc1	-1	-6	-2	0	28	.
Cc1ccccc1NC(=O)C(=Cc1ccc(C(=O)O)cc1)C(=O)Nc1ccccc1C	68*	-8	-5	-5	-1	16*
C[C@H]1COc2cccc(N3CCCC3)c2S(=O)(=O)N1C	.	.	.	-4	.	.
N#C/C(=N\Nc1ccc(S(=O)(=O)N2CCc3ccccc32)cc1)C(N)=S	31*	12	-27	-6	8	32*
O=C(c1ccncc1)N(c1ccc2oc3c(c2c1)CCCC3)S(=O)(=O)c1ccc(F)cc1	51*	-7	0	7	-2	4.1*
CCCCn1c(NS(=O)(=O)c2ccc(C)cc2)c(S(=O)(=O)c2ccccc2)c2nc3ccccc3nc21	83*	3	5	1	8	>38
O=C(CN1CCN(S(=O)(=O)c2ccc(Cl)cc2)CC1)Nc1ccc2c(c1)OCO2	47*	1	-2	4	8	>38
CCOC(=O)C1=C(C)NC2(O)c3ccccc3C(=O)C12O (stereo not given)	33*	0	0	0	16	28*
O=C(Nc1cccc(OC(=O)c2ccco2)c1)c1ccco1	33*	9	-1	2	-3	>38
N#Cc1nccnc1S(=O)(=O)c1cccs1	68*	-2	.	15	.	32*
CC(COc1cccc(C(F)(F)F)c1)CN1CCC(C(O)(c2ccccc2)c2ccccc2)CC1 (stereo not given)	.	.	.	-8	.	.
COc1cccc(NC(=O)CSc2c3c(nc4ccccc24)CCCC3)c1	70*	1	0	5	0	24*
CCC[C@H]1[C@@H](NCC2CCCCC2)CC[C@@]23CCCN2C(=O)CCC[C@@H]13	.	.	.	4	.	.
Oc1[nH]c2ccc(Br)cc2c1N=NC(=S)N1CCOCC1	47*	45	-3	16	26	>38
[O-]C1=N/[N+](=C/c2ccc(Cl)c(Cl)c2)CC1	36*	8	1	5	6	38*
Cc1[nH]n(-c2ccccc2)c(=O)c1C(c1ccc(O)c([N+](=O)[O-])c1)c1c(C)[nH]n(-c2ccccc2)c1=O	86*	1	-21	-7	1	2.3*
CC1(C)c2ssc(=S)c2-c2ccccc2N1C(=O)CSC1=NCCS1	51*	-2	-3	-9	2	4.6*
CCN(Cc1ccccc1)C(c1ccc(C)cc1)c1nnnn1C(C)(C)CC (stereo not given)	30*	8	3	8	10	>38
Clc1ccc(/C=N/Nc2ncnc3nc[nH]c23)cc1	-2	-6	-2	-12	20	.
CCOC(=O)c1nn(-c2ccccc2)c(=O)c2c(N)scc12	.	.	-12	-19	15	.
COc1cccc(-n2nnnc2S(C)(=O)=O)c1	91*	-3	1	.	3	7.3*
CCC(C)N(C(=O)CN1C(=O)C2CCCCN2C(=O)c2ccccc21)C(C)CC (stereo not given)	.	.	.	-4	.	.
CC1CCc2c(sc3nc(C(C)(C)C)nc(N4CCN(C(=O)CCl)CC4)c23)C1 (stereo not given)	83*	85*	1	-9	2	0.96*
[O-]C1=N/[N+](=C/c2ccccc2Cl)CC1	70*	5	0	6	-4	17*
SMILES	RecA splice inh	BJeLR lethal	FBA Mtb inh	PrPC TRFRET	GDH-TPI inh	GFP chromophore
O=C(NC1CCCCC1)C(c1cccnc1)N(C(=O)CCl)c1cccc(Cl)c1 (stereo not given)	79*	89*	2	0	-7	5.9*
COc1ccc(-c2ccc3c(n2)CCCN3S(=O)(=O)c2ccccc2)cc1	.	.	.	3	.	.
Cc1[nH]n(-c2ccccc2)c(=O)c1/C=C1\C=NN=C1c1ccccc1	82*	-3	-3	12	12	7.4*
COc1ccc(CN2C3=NC(c4ccccc4)CC(=O)N3/C(=C\c3ccccc3)C2c2ccccc2)c(OC)c1 (stereo not given)	.	.	.	3	.	.
O=C(c1cccc(F)c1)N1CCN(c2cccc(Cl)c2)CC1	5	2	4	3	-6	.
COc1ccc(C2C(O)C(c3c[nH]c4ccccc34)=NN2C(=O)CCl)cc1 (stereo not given)	87*	100*	16	-1	19	2.3*
COc1cc(OC)cc(C(=O)NCC2CCN(C(=O)C(=O)c3cccs3)CC2)c1	.	.	.	-6	.	.
CSc1nc(=S)n(-c2ccc([N+](=O)[O-])cc2)c(C)c1C(C)=O	35*	-1	0	-21	9	>38
Cc1cc(C(=O)OCCCN(C)C2CN(Cc3cn(Cc4ccccc4C(F)(F)F)nn3)S(=O)(=O)C2)no1 (stereo not given)	.	.	.	1	.	.
COC(=O)[C@]12C=CCN1[C@H](c1ccc(OC)c(OC)c1)c1c(c3ccccc3n1S(=O)(=O)c1ccc(C)cc1)C2	.	.	.	0	.	.
CN1C2=N[C@H](c3ccccc3)CC(=O)N2/C(=C\c2ccccc2)C1Cc1ccccc1 (stereo not given in full)	.	.	.	2	.	.
Cc1ccc(N(NC(=O)C(O)(c2ccccc2)c2ccccc2)C(=O)CCl)cc1	66*	-1	-2	3	-5	7.3*
CSCCCNC(=S)N1CCN(c2ccc(C(C)=O)cc2)CC1	8	1	-2	-1	27	.
O=C(NCc1ccc2c(c1)OCO2)c1nc(S(=O)(=O)Cc2ccccc2F)ncc1Cl	37*	28	0	-8	5	8.9*
COc1ccccc1COC(=O)c1cccc(S(=O)(=O)N(C)Cc2ccccc2)c1	.	.	.	-6	.	.
COc1ccc(C2C(C#N)=C(N)Oc3n[nH]c(C)c32)cc1CSc1ccccn1 (stereo not given)	81*	19	0	-2	18	17*
COc1ccccc1N1Cc2ccc(OC)c(OC)c2C1=O	0	-4	5	-2	8	.
COc1ccccc1-c1cn[nH]c(=S)n1	35*	8	5	2	7	>38
CC(C)n1c(O)c(N=NC(=O)CNC(=O)Cc2ccc(Cl)cc2)c2ccccc21	-3	1	-3	4	29	.
Cc1cccc(S(=O)(=O)N2CCC[C@H]2C(=O)N2CCC[C@@H]2C(=O)NCc2ccccc2)c1	.	.	.	0	.	.
Cc1cccc(-n2c(N)c(C(=O)NCCN3CCOCC3)c3nc4ccccc4nc32)c1	-316	-5	.	-10	.	.
CCn1c(SCC(=O)c2ccc(-c3ccccc3)cc2)nnc1-c1ccccc1OC	.	.	.	8	.	.
Cc1ccc2c(c1)-c1c(ssc1=S)C(C)(C)N2C(=O)CSc1nncn1C	47*	-10	-1	-16	12	13*

Bioassay records from PubChem.
